Structures can show the parent of a compound that is named as a salt.
These molecules were tested on Brugia pahangi adult female (assay: IC50 motility inhibition on day 3). Conditions: 3 days.
Method: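 Single adult female Brugia pahangi worms in 24-well plates (RPMI-1640, 5% FBS, 37 °C) were treated with 10 µM of each compound from a 2121-drug library (4 replicates; 1% DMSO vehicle and 10 µM auranofin controls). Motility was recorded with WormAssay dark-field imaging, and % inhibition of motility on day 3 is relative to vehicle. IC50 values for selected hits come from a 6-point dilution series (30 to 0.1 µM) fitted in GraphPad Prism.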

Row | Compound | IC50 motility inhibition on day 3 [µM]
1 | C[n+]1c2cc(N)ccc2cc2ccc(N)cc21 [acriflavinium hydrochloride] | 4.62
2 | CSc1ccc2c(c1)N(CCC1CCCCN1C)c1ccccc1S2 (stereo not given) [Thioridazine hydrochloride] | 8.08
3 | COC(=O)C1=C(C)NC(C)=C(C(=O)OCC(C)C)C1c1ccccc1[N+](=O)[O-] (stereo not given) [nisoldipine] | 9.81
4 | CC1=CC(=O)c2ccccc2C1=O [menadione] | 4.23
5 | Clc1ccc(Cn2c(CN3CCCC3)nc3ccccc32)cc1 [clemizole hydrochloride] | 6.51
6 | Oc1c(Cl)cc(Cl)c(Cl)c1Cc1c(O)c(Cl)cc(Cl)c1Cl [hexachlorophene] | 1.7
7 | Oc1ccc2ccccc2c1 [beta-naphthol] | 8.31
8 | O=C(Nc1ccc([N+](=O)[O-])cc1Cl)c1ccccc1O | 2.6
9 | CN(C)c1ccc2nc3ccc(=[N+](C)C)cc-3sc2c1 [methylene blue] | 1.06
10 | O=C1c2cccc(O)c2C(=O)c2c(O)cccc21 [dantron] | 18.3
